DT40 TDP1 no CPT: qHTS for Inhibitors of human tyrosyl-DNA phosphodiesterase 1 (TDP1): qHTS in cells in absence of CPT | DT40 Tdp1-/- hTDP1 cells, no CPT, ATP luminescence, 48 h | Potency, µM (top dose mostly 46.2 µM), hits mostly inhibitors | hit rate 15% among 420,000 | AID 686978, 2013; further: nearly all actives have a fitted effect of over 55% in size
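Cells were dispensed at 400 per well, compounds added by pin tool, plates incubated ≥48 hr at 37 °C, then CellTiter-Glo added for 30 min at room temperature before luminescence reading. Line: DT40 Tdp1-/- complemented with hTDP1; camptothecin omitted.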
DT40 TDP1 CPT: DT40-hTDP1 cell growth loss with CPT. Potency, µM (highest dose often 46.2 µM), usual class: inhibitors. chicken DT40 Tdp1-/-;hTDP1 cells + 20 nM CPT, ATP luminescence, 48 h. hit rate 12% among 420,000; further: nearly all actives have a fitted effect of over 55% in size
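Chicken DT40 Tdp1-/- cells stably complemented with human TDP1 were seeded at 400 cells/well in medium containing 20 nM camptothecin, exposed to pin-transferred compounds, and grown at 37 °C for at least 48 hr. Viability was read as ATP luminescence.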
IL1B secr inh: inhibitors of inflammasome signaling (IL-1 beta secretion); THP-1 LPS/ATP IL-1B secretion, AlphaLISA, 16 h; active compounds read low; activity change, % at 57.5 µM; hit rate 4.7% among 360,000; in the data active means activity change below about -50%; inconclusive means mostly about -30% to -49%
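THP-1 cells pretreated 1 hr with compounds (up to 57.5 uM final), then stimulated with LPS (250 ng/mL final) plus ATP (1.25 mM final); secreted IL-1B measured by AlphaLISA after 16 hr, decreased signal indicating inhibition.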
HT1080-NT tox: kills 2HG-producing HT-1080-NT fibrosarcoma cells; Potency, µM (highest dose often 46.1 µM), usual class: cytotoxic; hit rate 1.6% among 360,000; HT-1080-NT fibrosarcoma viability, CellTiter-Glo ATP luminescence, 48 h; AID 686970;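 further: NT is the 2HG producing partner of a matched IDH1 knockdown line; nearly all actives have a fitted effect of over 55% in size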
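Luminescent CellTiter-Glo readout after 48 hours of compound exposure at 37 degrees C defined viability of HT-1080-NT cells. Activity was normalized to DMSO wells and cell-free media wells; concentration-response curves were fitted and assigned curve classes.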
12-LOX inh: inhibitors of human 12S-lipoxygenase ALOX12; AID 1671190; Potency, µM (highest dose often 108 µM), most hits filed as inhibitors; purified 12hLO, xylenol orange hydroperoxide absorbance; P18054; hit rate 1.1% among 580,000
Target sequence (P18054 whole entry, looked up): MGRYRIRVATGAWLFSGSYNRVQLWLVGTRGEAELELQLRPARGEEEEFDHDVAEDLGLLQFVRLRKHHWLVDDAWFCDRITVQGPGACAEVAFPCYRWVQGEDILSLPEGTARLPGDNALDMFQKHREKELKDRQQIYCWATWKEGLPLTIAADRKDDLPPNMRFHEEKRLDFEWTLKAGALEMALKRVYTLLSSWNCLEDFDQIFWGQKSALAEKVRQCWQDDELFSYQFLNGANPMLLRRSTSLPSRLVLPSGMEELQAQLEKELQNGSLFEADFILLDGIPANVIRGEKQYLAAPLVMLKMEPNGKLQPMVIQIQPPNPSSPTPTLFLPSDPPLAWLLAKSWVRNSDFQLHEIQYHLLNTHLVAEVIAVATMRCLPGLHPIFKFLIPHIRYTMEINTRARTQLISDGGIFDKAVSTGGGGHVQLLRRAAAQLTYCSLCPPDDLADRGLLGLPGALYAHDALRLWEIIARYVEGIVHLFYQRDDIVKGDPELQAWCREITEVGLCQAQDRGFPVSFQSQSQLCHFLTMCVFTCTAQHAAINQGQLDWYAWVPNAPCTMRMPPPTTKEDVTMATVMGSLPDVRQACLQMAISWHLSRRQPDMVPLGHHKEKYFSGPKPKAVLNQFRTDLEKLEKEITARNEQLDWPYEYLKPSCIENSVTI
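Purified human 12hLO at 150 nM in 25 mM Hepes, 0.01% Triton X-100, pH 7.0, preincubated 15 min at room temperature with compound. Reaction started with 40 uM arachidonic acid, 30 min at room temperature. Hydroperoxide measured by Fe-xylenol orange, 573/405 nm absorbance ratio.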
HT1080 IDH1KD tx: kills HT-1080 cells with IDH1 knockdown. HT-1080 IDH1 knockdown viability, ATP luminescence, 48 h. Potency, µM (doses to about 46.1 µM), actives largely listed as cytotoxic. hit rate 2% among 360,000. AID 686971
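In this qHTS, HT-1080 cells depleted of IDH1 are exposed for 48 h at 37 °C to compound titrations. Toxicity is scored from CellTiter-Glo luminescence, with DMSO as full viability and medium alone as none.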
Large screens that a line does not name were inactive. The full list was thinned out, with hits kept by preference. Unless noted, the call rests on the fitted dose curve; in most records, active means well fitted curve in the direction sought with a large enough effect; inconclusive means small, poorly fitted or top-dose-only effect, or another doubt; inactive means no such curve, though single readings can be large; an effect the other way counts as inactive or inconclusive.

COCCNc1ncnc2c1ncn2[C@H]1CN(Cc2ccc(-c3ccccc3)cc2)C[C@@H](CO)O1	DT40 TDP1 no CPT 21µM, DT40 TDP1 CPT 18µM, HT1080 IDH1KD tx inconclusive
CN(C(=O)CCc1ccc2c(c1)OCO2)C1CCCN(C2Cc3ccccc3C2)C1 (stereo not drawn)	none (no result: DT40 TDP1 no CPT, DT40 TDP1 CPT, IL1B secr inh, HT1080-NT tox, HT1080 IDH1KD tx)
Cn1cc(C(=O)N/N=C/c2cccs2)c2ccccc21	DT40 TDP1 no CPT 8.2µM, HT1080 IDH1KD tx inconclusive
CC(C)c1ccc(NC(=O)CSC2=Nc3ccccc3C3=NC(CC(=O)NCCc4ccccc4)C(=O)N23)cc1 (stereo not drawn)	DT40 TDP1 no CPT inconclusive, DT40 TDP1 CPT inconclusive (no result: IL1B secr inh, HT1080-NT tox, HT1080 IDH1KD tx)
CC(=O)Nc1ccc(O)cc1[N+](=O)[O-]	none
CCOC(=O)c1[nH]c(C)c(C(=O)OCC(=O)NCc2ccc(Cl)cc2)c1C	none
Cc1ccc(NC(=O)c2cc(S(=O)(=O)NCCc3ccc(Cl)cc3)ccc2F)cc1	DT40 TDP1 no CPT 13µM, DT40 TDP1 CPT inconclusive, 12-LOX inh inconclusive (no result: IL1B secr inh, HT1080-NT tox, HT1080 IDH1KD tx)
O=C(CSc1cnc2ccccc2n1)OCc1cccc2ccccc12	none (no result: DT40 TDP1 no CPT, DT40 TDP1 CPT, IL1B secr inh, HT1080-NT tox, HT1080 IDH1KD tx)
Cn1cc(C(=O)N/N=C/c2ccc3c(c2)OCO3)c2ccccc21	DT40 TDP1 no CPT 5.2µM, DT40 TDP1 CPT 7.3µM, HT1080-NT tox 21µM, HT1080 IDH1KD tx 12µM
COc1ccc(CN=C2NC(=O)CC(C(=O)Nc3ccc(Cl)cc3)S2)cc1 (stereo not drawn)	DT40 TDP1 no CPT 13µM, DT40 TDP1 CPT 20.6µM, HT1080-NT tox inconclusive, HT1080 IDH1KD tx inconclusive
CCOC(=O)C1=C(CS(=O)(=O)c2ccc(C)cc2)NC(=O)NC1c1ccc(C(C)C)cc1 (stereo not drawn)	DT40 TDP1 no CPT 12µM, DT40 TDP1 CPT 18µM (no result: IL1B secr inh, HT1080-NT tox, HT1080 IDH1KD tx)
O=C(c1ccco1)N1CCC2CC1c1c(Cl)cccc12 (stereo not drawn)	DT40 TDP1 no CPT inconclusive, DT40 TDP1 CPT inconclusive
CCOc1ccc(-c2ccnc(N3CCC(NC(C)=O)CC3)n2)cc1C(=O)O	none (no result: DT40 TDP1 no CPT, DT40 TDP1 CPT, IL1B secr inh, HT1080-NT tox, HT1080 IDH1KD tx)
Cc1cccc(C)c1NC(=O)CN(C)CCc1ccccc1	DT40 TDP1 no CPT inconclusive, DT40 TDP1 CPT inconclusive
O=C(CSc1ncnc2scc(-c3ccccc3)c12)N1CCN(c2ccccc2F)CC1	DT40 TDP1 no CPT 18µM, DT40 TDP1 CPT inconclusive
CCC(NC(=O)c1ccc(N(C)C)cc1)c1ccc(C)cc1 (stereo not drawn)	none (no result: DT40 TDP1 no CPT, DT40 TDP1 CPT, IL1B secr inh, HT1080-NT tox, HT1080 IDH1KD tx)
CNC(=O)[C@@H](c1ccccc1F)N1CCC[C@H]1C(=O)NCc1ccncc1	none (no result: DT40 TDP1 no CPT, DT40 TDP1 CPT, IL1B secr inh, HT1080-NT tox, HT1080 IDH1KD tx)
O=C(Nc1cc(Cl)ccc1Cl)c1cc(S(=O)(=O)NCCc2ccccc2)ccc1F	DT40 TDP1 no CPT 16.4µM, DT40 TDP1 CPT inconclusive (no result: IL1B secr inh, HT1080-NT tox, HT1080 IDH1KD tx)
Cc1ccc(N2CCN(C(C(=O)Nc3c(C)cccc3C)c3cccc(F)c3)CC2)cc1 (stereo not drawn)	DT40 TDP1 no CPT inconclusive, DT40 TDP1 CPT inconclusive
Cc1cc(NC(=O)CSc2nccn2-c2cccc(Cl)c2)on1	none (no result: DT40 TDP1 no CPT, DT40 TDP1 CPT, IL1B secr inh, HT1080-NT tox, HT1080 IDH1KD tx)
COc1ccccc1-c1nc(NCCc2cnc[nH]2)c2ccccc2n1	DT40 TDP1 no CPT inconclusive, DT40 TDP1 CPT inconclusive (no result: IL1B secr inh, HT1080-NT tox, HT1080 IDH1KD tx)
Cc1c(O)ccc2c(-c3ccccc3)cc(=O)oc12	DT40 TDP1 no CPT 14.6µM, DT40 TDP1 CPT 13µM
CC1=C[C@@H](CNC(=O)C(C)(C)C)[C@H](C(C)C)C[C@H]1CC(=O)N(C)Cc1cccnc1	none (no result: DT40 TDP1 no CPT, DT40 TDP1 CPT, IL1B secr inh, HT1080-NT tox, HT1080 IDH1KD tx)
O=C(C1CCC(Cn2c(=S)[nH]c3ccccc3c2=O)CC1)N1CCN(c2ccccc2)CC1 (stereo not drawn)	DT40 TDP1 no CPT inconclusive, DT40 TDP1 CPT inconclusive
Cc1ccccc1OCC(=O)Nc1nc(-c2ccncc2)cs1	DT40 TDP1 no CPT 15µM, DT40 TDP1 CPT 21µM
CCC(=O)Nc1nonc1-c1nc2ccccc2n1Cc1ccccc1	DT40 TDP1 no CPT inconclusive, DT40 TDP1 CPT inconclusive, HT1080-NT tox inconclusive, HT1080 IDH1KD tx inconclusive
